In PubChem BioAssay AID687020 (Broad Institute, 2013):
The whole screen tested about 1,400 compounds, of which about 100 (7.1%) were called active. Only a sample is shown. Potency and affinity values are given separately. Values without a mark were called inactive. No rule for the calls is given here.

Test: viability loss in Vero cells – cell-based, plate reader, cherry-pick samples, cytotoxicity control, dose response (AID 687020);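 also: compounds incubated with cells for three days before luminescence read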
Conditions: series mostly up to 19.5 µM; activity change, negative = toxicity: at the top concentration

Going from `Cc1noc(C)c1NC(=O)N(C)C[C@H]1OCCCC[C@H](C)Oc2ccc(NC(=O)NC(C)C)cc2C(=O)N([C@H](C)CO)C[C@@H]1C` to `Cc1noc(C)c1NC(=O)Nc1ccc2c(c1)C(=O)N([C@@H](C)CO)C[C@H](C)[C@@H](CN(C)C(=O)CCCN(C)C)OCCCC[C@@H](C)O2`, the “activity change, negative = toxicity” value rises from -12.9% to -1.38%.

Going from `CCOC(=O)c1cn(CC)c2cc3c(cc2c1=O)OCO3` to `COc1ccccc1CCNS(=O)(=O)CCNC(=O)c1ccc2c(c1)OCO2`, the “activity change, negative = toxicity” value falls from -2.25% to -4.31%.

Going from `Cc1ccc(NC(=O)c2cc(-c3cc(Cl)ccc3C)n[nH]2)cc1NS(C)(=O)=O` to `O=C(Nc1ccc(S(=O)(=O)NC2=NCCCCC2)cc1)c1cccs1`, the “activity change, negative = toxicity” value falls from 9.63% to -6.51%.

Going from `O=C(NCc1ccccc1)[C@H]1CCCN1C(=O)[C@@H]1CCCN1C(=O)c1ccc(Cl)cc1Cl` to `Fc1ccc(CNC2CCN(Cc3ccccc3)CC2)cc1`, the “activity change, negative = toxicity” value rises from -23.7% to 0.52%.

Compared with `O=C(NCc1ccccc1)c1ccccc1`, `CS(=O)(=O)NCc1ccc(C(=O)NCCOc2ccccc2)cc1` is higher in “activity change, negative = toxicity” value: -0.227% for the first, 2.03% for the second.

First: Cc1noc(C)c1NC(=O)Nc1cccc2c1O[C@@H](CN(C)S(=O)(=O)c1ccc(F)cc1)[C@@H](C)CN([C@@H](C)CO)C2=O
Second: Cc1noc(C)c1S(=O)(=O)Nc1ccc2c(c1)C(=O)N([C@@H](C)CO)C[C@@H](C)[C@H](CN(C)C(=O)Nc1ccccc1)OCCCC[C@@H](C)O2
The “activity change, negative = toxicity” value of the first is higher: -3.08% for the first, -5.09% for the second.

First: C=CCOc1ccccc1CNn1c(C)n[nH]c1=S
Second: Cc1cc(Br)ccc1NC(=O)CN(C)C(=O)COc1cccc2c1OC(C)(C)C2
The “activity change, negative = toxicity” value of the first is higher: -9.09% for the first, -22.1% for the second.

First: CN(Cc1ccccc1)C(=O)c1nc[nH]c1C(=O)N1CCN(C(=O)OC(C)(C)C)CC1
Second: Cc1ccc(S(=O)(=O)N2CCN(C(=O)C(O)c3ccccc3)CC2)cc1 (configuration not stated)
The “activity change, negative = toxicity” value of the first is higher: -6.81% for the first, -18.2% for the second.

Compared with `COC(=O)C[C@H]1CC[C@H]2[C@@H](COc3ccc(NC(=O)c4cnccn4)cc3C(=O)N2C)O1`, `COc1ccc(Cl)cc1NC(=O)CN(C)C(=O)C1COc2ccccc2O1` (configuration not stated) is lower in “activity change, negative = toxicity” value: 1.66% for the first, -15.1% for the second.

First: CCCCOc1ccc(C(=O)NCCOc2cccc(OC)c2)cc1
Second: COc1ccc(C(C)(NC(C)=O)c2nc(-c3cccc(F)c3)cs2)cc1 (configuration not stated)
The “activity change, negative = toxicity” value of the first is lower: -4.01% for the first, -2.95% for the second.

Going from `Cc1c(Cl)cccc1NC(=O)CNC(=O)C1CC(=O)N(C2CCCC2)C1` (configuration not stated) to `CCCNC(=O)OC1CC2CC1[C@H]1CCCCN1C2=O` (some centres not stated), the “activity change, negative = toxicity” value rises from -10.4% to 2.02%.

First: CN(C)CCCNC(=O)OC1CC2CC1[C@H]1CCCCN1C2=O (some centres not stated)
Second: COCCCN1C(=O)C(CC(=O)NC2CCCCC2)CC(C(=O)N(C(C)C)C(C)C)=C1C (configuration not stated)
The “activity change, negative = toxicity” value of the first is higher: -2.19% for the first, -16.2% for the second.

Compared with `O=C(NCc1ccccn1)C(=O)NCC1OCCN1S(=O)(=O)c1ccc(Br)cc1` (configuration not stated), `COC(=O)C[C@@H]1OC[C@H](Cc2ccccc2)N1S(=O)(=O)c1ccc(C)cc1` is lower in “activity change, negative = toxicity” value: -6.28% for the first, -39.2% for the second.

First: Cc1cc(C)n2c(Nc3ccc4c(c3)OCCO4)c(CC(C)C)nc2n1
Second: Cc1cc(C)n2c(NC3CCCCC3)c(-c3ccccn3)nc2n1
The “activity change, negative = toxicity” value of the first is lower: -21.1% for the first, -7.23% for the second.

First: Cc1ccc(S(=O)(=O)N2CCN(C(=O)COC(=O)Cc3ccc(Cl)cc3)CC2)c(C)c1
Second: COc1ccc(N(CC(=O)N2CCN(C)CC2)S(=O)(=O)c2cc(C)ccc2OC)cc1Cl
The “activity change, negative = toxicity” value of the first is higher: -17.2% for the first, -25.7% for the second.

Compared with `COc1ccc(C(C(=O)NCc2ccccc2)n2c(-c3ccncc3)nc3ccccc32)cc1` (configuration not stated), `c1ccc(-c2csc(-c3ccc(-c4csnn4)cc3)n2)cc1` is lower in “activity change, negative = toxicity” value: -13% for the first, -16.9% for the second.

First: CN(C)c1ccc(CNS(=O)(=O)c2ccc3c(c2)C(C)(C)C(=O)N3C)cc1
Second: COc1ccc(CN2CCC[C@]3(N[C@H](c4ccc(OC)cc4)[C@@H]4C(=O)N(C)C(=O)[C@@H]43)C2=O)cc1
The “activity change, negative = toxicity” value of the first is lower: -30.9% for the first, -3.12% for the second.

Going from `C[C@H]1CCCCO[C@H](CN(C)S(=O)(=O)c2ccc(Cl)cc2)[C@@H](C)CN([C@@H](C)CO)C(=O)c2cc(NC(=O)Cc3ccccc3)ccc2O1` to `C[C@@H]1CN([C@@H](C)CO)C(=O)c2cc(C#CCc3ccccc3)cnc2O[C@@H]1CN(C)C(=O)C1CCOCC1`, the “activity change, negative = toxicity” value rises from -3.01% to 2.03%.

Going from `COc1ccc(C2=Nn3c(nnc3-c3ccccc3Cl)SC2)cc1OCC1CC1` to `COc1ccc(-c2cnc3c(NC(C)=O)cc(-c4ccccc4OC)cn23)cc1OC`, the “activity change, negative = toxicity” value rises from -15.7% to 0.032%.

Compared with `COc1ccc(OC)c(S(=O)(=O)N2CCN(c3c(C)cccc3C)CC2)c1`, `O=C(CCc1nc2ccccc2c(=O)[nH]1)N1CCCc2ccccc21` is higher in “activity change, negative = toxicity” value: -9.78% for the first, -7.68% for the second.

Going from `CCCNC(=O)N1C[C@H](O)COC[C@@H]2O[C@@H](CC(=O)N3CCOCC3)CC[C@H]21` to `CCOC(=O)CN1CC23C=CC(O2)C(C(=O)NCCc2ccccc2)C3C1=O` (configuration not stated), the “activity change, negative = toxicity” value falls from -2.31% to -11%.

First: O=C(NCC1CC1)C1(S(=O)(=O)c2ccccc2)CC=CC1
Second: O=C(O)CNC(=O)c1ccc(NS(=O)(=O)c2ccc3ccccc3c2)cc1
The “activity change, negative = toxicity” value of the first is higher: 3.88% for the first, -5.7% for the second.

Going from `CCOC(=O)N1CCN(Cc2nc3cc(NC(=O)CC)ccc3n2CC)CC1` to `COc1cc(NC(C)=O)c2ncccc2c1Br`, the “activity change, negative = toxicity” value rises from -25.9% to -17.8%.

For `O=C1N2CCCCC1(c1ccccc1)CCCC2`, the “activity change, negative = toxicity” value was -13.6%.
